Laboratory results as given in PubChem BioAssay (NCI).
About 79,000 compounds went through this panel and 15% of them were active in at least one assay; those are over-represented in the sample as a whole. Calls of active or inactive are those of the source. Cut-off read from the data, not from the text of the source: active = growth inhibition above about 70%; inactive = the rest.

Test: NCI Yeast Anticancer Drug Screen. Data for the sgs1 mgt1 strain (AID 161);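 note: 0% = growth of cultures given vehicle only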
Conditions: S. cerevisiae sgs1 mgt1 strain, at 50.0 µM, hits give high values
In short: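 This yeast growth screen uses a strain with defined DNA-repair lesions; compound-treated growth is compared with vehicle-treated growth.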

Row | Structure (SMILES) | growth inhibition
1 | Nc1ncnc(N2CCOCC2)c1N | 0.95% (inactive)
2 | CN(C)c1ccc2c(NCCCCCCNc3ccnc4cc(N(C)C)ccc34)ccnc2c1 | 53.4% (inactive)
3 | CC(C)N=Cc1cc(Br)cc(Br)c1O.CC(C)N=Cc1cc(Br)cc(Br)c1O.[Co] | 98% (active)
4 | O=C1c2ccc(O)cc2C(=O)c2c1ccc(O)c2O | 83% (active)
5 | COc1cc2c[n+](C)c3c4cc(OC)c(OCc5ccccc5)cc4c(OCc4ccccc4)cc3c2cc1OC | 51.1% (inactive)
6 | O=C(Nc1ccc(Cl)cc1)OCC1C2C=CC(C2)C1CO (stereo not given) | 98.4% (active)
7 | Cn1nc(-c2ccccc2NC(=O)C(F)(F)F)c(=O)n(C)c1=S | 50.5% (inactive)
8 | OCc1c2c(cc3c1CC1(C3)Cc3cc4c(c(CO)c3C1)CCC4)CCC2 | 27.1% (inactive)
9 | O=C(C[n+]1ccccc1)N=N/C(C(=O)Nc1c(Cl)c(O)c2ccccc2c1O)=C1/C(=O)Oc2cc(O)ccc2C1=O | 93% (active)
10 | Cc1cc(Cl)c(O)c(-c2cc(-c3ccccc3O)c(C#N)c(N)n2)c1 | 67.7% (inactive)
11 | CCCCNc1ncc(OCC)c(NCCCC)n1 | 92.5% (active)
12 | C#CCCCCCOC(=O)c1cc([N+](=O)[O-])cc([N+](=O)[O-])c1 | 99% (active)
13 | C=C(C)C1(C(=O)OCC(Cl)(Cl)Cl)NC(=O)C(NC(=O)COc2ccccc2)=CO1 (stereo not given) | 94.5% (active)
14 | Cc1ccc(SCC#CC#CCS(=O)c2ccc(C)cc2)cc1 (stereo not given) | 97.8% (active)
15 | CCCCCCCCCCCCCCCC1C(N)C(=O)N(C)N1C (stereo not given) | 91.7% (active)
16 | O=c1c(O)cc2c(O)oc3c(=O)c(O)c(O)c4c(O)oc1c2c43 | 67.2% (inactive)
17 | CCCCN(CCCC)CCNc1ccc(NS(=O)(=O)c2ccccc2)c2sc3ccccc3c(=O)c12 | 98.2% (active)
18 | CCOC(=O)CC(N)CC(=O)OCC | -1.35% (inactive)
19 | O=c1cc(Cl)c(Cl)nn1-c1ccccc1 | 40.3% (inactive)
20 | CC(=O)Nc1ccc(-c2ccccc2)cc1[N+](=O)[O-] | -24.1% (inactive)

Row | Structure (SMILES) | growth inhibition
21 | O=C1OC(c2ccccc2)N/C1=C\c1ccc2c(c1)OCO2 (stereo not given) | -8.55% (inactive)
22 | CCOc1c(N=Nc2ccc(Cl)cc2)c(-c2ccccc2)nn1C(=S)S | 92% (active)
23 | BrCN(CBr)c1ccc2c(c1)Cc1cc(Br)ccc1-2 | 64.8% (inactive)
24 | COc1cc(NCCCCCCCC2CCCCN2)c2ncccc2c1 (stereo not given) | 98.5% (active)
25 | Cc1cc(Br)cc(C)c1NC(=O)C(=O)C(C(=O)c1ccc2ccccc2c1)C1OC(=O)c2ccccc21 (stereo not given) | 27.7% (inactive)
26 | O=Cc1cc2c(s1)C(=O)c1sccc1C2=O | 89% (active)
27 | C=C1CC2(CC(C(C)C)CCC2C)OC1=O (stereo not given) | 14.7% (inactive)
28 | CCSC(=Nc1nc2ccc(NC(C)=O)cc2s1)SCC | 98.5% (active)
29 | CCOc1ccc2c(c1)n([O-])c1cc(Br)ccc1[n+]2=O | 88.2% (active)
30 | CCCCC(CCCC)=NNC(=S)SC | 66% (inactive)
31 | COc1ccc2c(c1)CCc1c(CO)c(COC(=O)NC(C)C)n(C)c1-2 | 96.5% (active)
32 | CSc1cc2c(cc1N)Cc1ccccc1-2 | 97% (active)
33 | O=C1C=C(c2ccccc2)OC(c2ccccc2)C1 (stereo not given) | 15.2% (inactive)
34 | CCOc1ccc2nc([NH-])sc2c1.CCOc1ccc2nc([NH-])sc2c1.[Cl][Pt+2][Cl] | 47.8% (inactive)
35 | Cc1nc2c(Cl)nc(Cl)nc2s1 | 98.7% (active)
36 | Cc1cc(O)n(Cc2ccccc2)c(=O)c1 | 34.6% (inactive)
37 | NCCC1=CCCCC1 | 88.3% (active)
38 | CCOC(=O)/C(=C\n1c(=O)sc2ccccc21)C(=O)c1ccccc1 | 74.8% (active)
39 | Cc1ccc(S(=O)(=O)Nc2ccccc2C=O)cc1 | 99% (active)
40 | CC1COC(c2cn[nH]c2C(N)=O)C1O (stereo not given) | -6.4% (inactive)

Test: NCI Yeast Anticancer Drug Screen. Data for the cln2 rad14 strain (AID 165);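 note: 0% = growth equal to vehicle treated cultures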
Conditions: S. cerevisiae cln2 rad14 strain, at 5.0 µM (retest, dose inferred, filed as 0.5), hits give high values
In short: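 Strain: cln2 rad14 yeast, altered in cell cycle control and DNA damage repair. Read-out: growth inhibition vs vehicle.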

Row | Structure (SMILES) | growth inhibition
41 | Nc1ncnc(N2CCOCC2)c1N | -7% (inactive)
42 | CN(C)c1ccc2c(NCCCCCCNc3ccnc4cc(N(C)C)ccc34)ccnc2c1 | 1% (inactive)
43 | CC(C)N=Cc1cc(Br)cc(Br)c1O.CC(C)N=Cc1cc(Br)cc(Br)c1O.[Co] | 88% (active)
44 | O=C1c2ccc(O)cc2C(=O)c2c1ccc(O)c2O | 9% (inactive)
45 | COc1cc2c[n+](C)c3c4cc(OC)c(OCc5ccccc5)cc4c(OCc4ccccc4)cc3c2cc1OC | 5% (inactive)
46 | O=C(Nc1ccc(Cl)cc1)OCC1C2C=CC(C2)C1CO (stereo not given) | 2% (inactive)
47 | Cn1nc(-c2ccccc2NC(=O)C(F)(F)F)c(=O)n(C)c1=S | -3% (inactive)
48 | OCc1c2c(cc3c1CC1(C3)Cc3cc4c(c(CO)c3C1)CCC4)CCC2 | 10% (inactive)
49 | O=C(C[n+]1ccccc1)N=N/C(C(=O)Nc1c(Cl)c(O)c2ccccc2c1O)=C1/C(=O)Oc2cc(O)ccc2C1=O | -15% (inactive)
50 | Cc1cc(Cl)c(O)c(-c2cc(-c3ccccc3O)c(C#N)c(N)n2)c1 | -4% (inactive)
51 | CCCCNc1ncc(OCC)c(NCCCC)n1 | -2% (inactive)
52 | C#CCCCCCOC(=O)c1cc([N+](=O)[O-])cc([N+](=O)[O-])c1 | 95% (active)
53 | C=C(C)C1(C(=O)OCC(Cl)(Cl)Cl)NC(=O)C(NC(=O)COc2ccccc2)=CO1 (stereo not given) | 6% (inactive)
54 | Cc1ccc(SCC#CC#CCS(=O)c2ccc(C)cc2)cc1 (stereo not given) | 44% (inactive)
55 | CCCCCCCCCCCCCCCC1C(N)C(=O)N(C)N1C (stereo not given) | -30% (inactive)
56 | O=c1c(O)cc2c(O)oc3c(=O)c(O)c(O)c4c(O)oc1c2c43 | 12% (inactive)
57 | CCCCN(CCCC)CCNc1ccc(NS(=O)(=O)c2ccccc2)c2sc3ccccc3c(=O)c12 | 31% (inactive)
58 | CCOC(=O)CC(N)CC(=O)OCC | -53% (inactive)
59 | O=c1cc(Cl)c(Cl)nn1-c1ccccc1 | 6% (inactive)
60 | CC(=O)Nc1ccc(-c2ccccc2)cc1[N+](=O)[O-] | 0% (inactive)

Row | Structure (SMILES) | growth inhibition
61 | O=C1OC(c2ccccc2)N/C1=C\c1ccc2c(c1)OCO2 (stereo not given) | 11% (inactive)
62 | CCOc1c(N=Nc2ccc(Cl)cc2)c(-c2ccccc2)nn1C(=S)S | 5% (inactive)
63 | BrCN(CBr)c1ccc2c(c1)Cc1cc(Br)ccc1-2 | 7% (inactive)
64 | COc1cc(NCCCCCCCC2CCCCN2)c2ncccc2c1 (stereo not given) | 0% (inactive)
65 | Cc1cc(Br)cc(C)c1NC(=O)C(=O)C(C(=O)c1ccc2ccccc2c1)C1OC(=O)c2ccccc21 (stereo not given) | 1% (inactive)
66 | O=Cc1cc2c(s1)C(=O)c1sccc1C2=O | 52% (inactive)
67 | C=C1CC2(CC(C(C)C)CCC2C)OC1=O (stereo not given) | 31% (inactive)
68 | CCSC(=Nc1nc2ccc(NC(C)=O)cc2s1)SCC | -3% (inactive)
69 | CCOc1ccc2c(c1)n([O-])c1cc(Br)ccc1[n+]2=O | 35% (inactive)
70 | CCCCC(CCCC)=NNC(=S)SC | -3% (inactive)
71 | COc1ccc2c(c1)CCc1c(CO)c(COC(=O)NC(C)C)n(C)c1-2 | 3% (inactive)
72 | CSc1cc2c(cc1N)Cc1ccccc1-2 | 1% (inactive)
73 | O=C1C=C(c2ccccc2)OC(c2ccccc2)C1 (stereo not given) | -69% (inactive)
74 | CCOc1ccc2nc([NH-])sc2c1.CCOc1ccc2nc([NH-])sc2c1.[Cl][Pt+2][Cl] | -2% (inactive)
75 | Cc1nc2c(Cl)nc(Cl)nc2s1 | -8% (inactive)
76 | Cc1cc(O)n(Cc2ccccc2)c(=O)c1 | -60% (inactive)
77 | NCCC1=CCCCC1 | -7% (inactive)
78 | CCOC(=O)/C(=C\n1c(=O)sc2ccccc21)C(=O)c1ccccc1 | 22% (inactive)
79 | Cc1ccc(S(=O)(=O)Nc2ccccc2C=O)cc1 | 1% (inactive)
80 | CC1COC(c2cn[nH]c2C(N)=O)C1O (stereo not given) | -33% (inactive)
